Source: PubChem (National Center for Advancing Translational Sciences (NCATS))
Pol iota inh: inhibitors of human DNA polymerase iota; Potency, µM (series often up to 115 µM), without a hit: at the top dose activity, negative = inhibition, most hits filed as inhibitors; actives 1% (n = 390,000); Pol iota fluorescent replication assay, 10 min; Q9UNA4; note: potency is the fitted concentration of half-maximal effect
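Fluorescent replication assay read twice, at 0 min and 10 min after adding 50 nM (final) substrate. Enzyme (10 nM) and compounds were first incubated 15 min at room temperature; enzyme-free buffer wells were negative controls.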
WRN inhibitor: WRN helicase (human) inhibition | Q14191 | AID 651768 | actives 0.46% (n = 360,000) | Potency, µM (titrated, usually from 114 µM), inactives show at the highest dose activity change, negative = inhibition, usual class: inhibitors | WRN helicase unwinding, fluorescent forked duplex, kinetic; note: potency is the fitted concentration of half-maximal effect; % is set by controls: 0 for no effect and ±100 for the full control effect; nearly all actives have a fitted effect of over 55% in size
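WRN at 20 nM final preincubated with compound 15 min at room temperature; reaction started with 100 nM fluorophore/quencher forked duplex oligonucleotide and 2 mM ATP final. Unwinding followed kinetically by red fluorescence (ex 525, em 598 nm).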
POLB inh: inhibitors of human DNA polymerase beta; Pol beta primer extension/strand displacement, fluorescence kinetic; Potency, µM (top dose mostly 114 µM), inactives show at the top dose activity change, negative = inhibition, most hits filed as inhibitors; actives 1.3% (n = 340,000); note: potency is the fitted concentration of half-maximal effect; % is set by controls: 0 for no effect and ±100 for the full control effect
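10 nM enzyme + cpd, 15 min RT; start with substrate 50 nM final; read 0 min and after 10 min RT. Corrected, normalized data; 4-parameter Hill curve fit.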
PI5P4Ka inh: PI5P4K alpha (human) kinase inhibition; P48426; PI5P4Kalpha enzyme, ADP-Glo luminescence, 60 min; stronger effect = lower value; max response, %; actives 1.2% (n = 330,000); active = max response of -50% or lower; inconclusive = between -30% and -50%; inactive = -30% or higher; note: value at the top dose of about 77 µM; % is set by controls: 0 for no effect and ±100 for the full control effect
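Compounds were pin-transferred onto PI5P4Kalpha and substrate in HEPES pH 7.4 buffer with EGTA, CHAPS and 5% DMSO. ATP (5 microM final) started the reaction, which ran 60 minutes at room temperature before ADP-Glo detection.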
POLH inh: inhibitors of human DNA polymerase eta | recombinant Pol eta, fluorescent DNA replication assay | Potency, µM (top dose mostly 114 µM), for the others: top-dose activity change, negative = inhibition, actives largely listed as inhibitors | actives 1.2% (n = 390,000) | Q9Y253 | AID 588591; note: potency is the fitted concentration of half-maximal effect; % is set by controls: 0 for no effect and ±100 for the full control effect
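Pol eta at 10 nM preincubated with compounds 15 min at room temperature; reaction started with fluorescent substrate (50 nM final) and read kinetically at 0 and 10 min.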
POLK inh: inhibitors of human DNA polymerase kappa; purified Pol kappa, fluorescent DNA synthesis assay, 10 min; actives 0.53% (n = 400,000); Potency, µM (series often up to 107 µM), without a hit: top-dose activity, negative = inhibition, hits mostly inhibitors; note: potency is the fitted concentration of half-maximal effect; % is set by controls: 0 for no effect and ±100 for the full control effect
Target sequence (Q9UBT6 whole entry, looked up): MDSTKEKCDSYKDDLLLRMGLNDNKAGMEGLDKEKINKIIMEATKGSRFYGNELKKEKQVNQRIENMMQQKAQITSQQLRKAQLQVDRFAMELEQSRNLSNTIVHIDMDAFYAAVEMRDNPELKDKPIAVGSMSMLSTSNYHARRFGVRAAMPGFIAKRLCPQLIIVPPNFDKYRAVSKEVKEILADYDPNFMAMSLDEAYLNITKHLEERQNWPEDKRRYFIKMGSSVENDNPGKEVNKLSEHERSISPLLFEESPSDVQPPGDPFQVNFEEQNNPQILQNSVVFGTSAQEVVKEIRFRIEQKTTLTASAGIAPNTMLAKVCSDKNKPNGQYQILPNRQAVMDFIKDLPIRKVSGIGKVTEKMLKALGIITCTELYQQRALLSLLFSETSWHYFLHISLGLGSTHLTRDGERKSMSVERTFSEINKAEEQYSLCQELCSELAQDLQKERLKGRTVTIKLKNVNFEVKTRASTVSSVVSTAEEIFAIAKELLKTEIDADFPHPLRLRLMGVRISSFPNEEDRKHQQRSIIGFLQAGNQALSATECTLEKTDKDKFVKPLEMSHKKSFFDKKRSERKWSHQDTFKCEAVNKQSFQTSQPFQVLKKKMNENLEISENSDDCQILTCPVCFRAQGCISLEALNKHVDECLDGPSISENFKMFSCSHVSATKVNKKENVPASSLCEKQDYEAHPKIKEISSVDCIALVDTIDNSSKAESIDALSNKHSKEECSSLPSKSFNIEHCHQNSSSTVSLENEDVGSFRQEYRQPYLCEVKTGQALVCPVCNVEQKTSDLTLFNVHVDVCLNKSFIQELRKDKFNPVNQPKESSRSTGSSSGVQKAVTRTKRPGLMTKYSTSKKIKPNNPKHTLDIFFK
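Inhibition of 10 nM Pol kappa is measured by a fluorescent read-out at 0 and 10 min following addition of 50 nM substrate (final), with a 15-min room-temperature compound preincubation.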
Starred values were filed as active, the others as inactive; ? = inconclusive; . = no result shown; ! = a repeat was not active; [ ] = remark or other dose. This is a sample that favours compounds with a hit; in the whole collection about 2.8% have one here. Unless noted, calls come from the whole dose curve; as a rule, active = well fitted curve in the direction sought with a large enough effect; inconclusive = small, poorly fitted or top-dose-only effect, or another doubt; inactive = no such curve, though single readings can be large; an effect the other way counts as inactive or inconclusive.

SMILES	Pol iota inh	WRN inhibitor	POLB inh	PI5P4Ka inh	POLH inh	POLK inh
C=CCN1C(=O)/C(=C/c2ccsc2)SC1=S	1%	-2%	12%	-2	1%	-17%
CC[N+]1(C)CCC(O)(/C=C/c2ccccc2)C(C(=O)/C=C/c2ccccc2)C1 (stereo unspecified)	?	11µM*	.	0	?	-2%
O=C(/C=C/c1ccc(/C=C/C(=O)Nc2ccc(C3=NCCN3)cc2)cc1)Nc1ccc(C2=NCCN2)cc1	.	.	.	.	.	19µM*
CC1CCN(S(=O)(=O)c2ccc3c(c2)oc(=O)n3CC(=O)N2CCCCC2)CC1	21%	.	0%	.	-9%	-23%
c1coc(CSSCc2ccco2)c1	?	50µM*	.	?	20µM*	8.9µM*
CC(C)CNC1=CC(=O)CC(c2ccco2)C1 (stereo unspecified)	28µM*	-21%	28µM*	-22	?	?
O=C(CSc1nc2sccc2c(=O)[nH]1)N1CCN(c2ccccc2)CC1	?	-11%[11.6 µM]	25µM*	?	50µM*	?
COc1ccc(-c2cc(C(=O)O)c(C)o2)cc1OC	14%	4%	7%	?	6%	4%
O=C(OC[C@H]1O[C@@H](OC(=O)c2cc(O)c(O)c(OC(=O)c3cc(O)c(O)c(O)c3)c2)[C@H](OC(=O)c2cc(O)c(O)c(OC(=O)c3cc(O)c(O)c(O)c3)c2)[C@@H](OC(=O)c2cc(O)c(O)c(OC(=O)c3cc(O)c(O)c(O)c3)c2)[C@@H]1OC(=O)c1cc(O)c(O)c(OC(=O)c2cc(O)c(O)c(O)c2)c1)c1cc(O)c(O)c(OC(=O)c2cc(O)c(O)c(O)c2)c1	-104%	.	.	.	.	-99%
COc1ccc(Cn2c3nc4ccccc4nc3c3c(=O)n(Cc4ccco4)c(C)nc32)cc1	.	.	10µM*	.	.	.
COc1cc(/C=C2\SC(=S)N(C(Cc3ccccc3)C(=O)O)C2=O)ccc1O (stereo unspecified)	?	50µM*	50µM*	-9	?	?
Cc1cc(=O)oc2c(N)nccc12	.	13%	.	-7	.	.
O=C(NCCC(=O)N1CCN(S(=O)(=O)c2ccc(Cl)cc2)CC1)Nc1ccccc1	13%	-4%	.	1	-11%	-7%
CCCS(=O)(=O)N1CCC(N2CCN(Cc3ccc(F)cc3)C(=O)C2=O)CC1	5%	.	27%	.	4%	-6%[60.1 µM]
O=C(CSc1nc2c(oc3ccccc32)c(=O)[nH]1)Nc1cccc(Cl)c1	?	.	71µM*	.	-13%	-34%
O=C(O)CN1C(=O)C=CC1=O	.	-13%	.	-15	?	.
CCOCCCNC1=C(Cl)C(=O)c2ccccc2C1=O	?	-2%[11.6 µM]	18%	-93*	?	-23%
Cc1ccc(F)cc1NC(=O)CSc1nnc(CNC(=O)c2ccco2)n1C	23%	-2%	.	0	-6%	-5%
CCOc1ccc2nc(/N=C/c3nc(-c4ccc(Br)cc4)oc3O)sc2c1	-12%	-25%	-1%	-63*	?	-4%
Cc1ccc(Cl)cc1N1CCN(C(=O)COc2ccc3c(c2)CCC3)CC1	17%	-11%	3%	26	-15%	-18%
Cc1cc(-c2csc(NC(=O)C3=COCCO3)n2)c(C)n1C	?	8%[11.6 µM]	.	-4	1%	?
O=C1NC(=S)SC1=Cc1ccc(F)cc1	-4%	-17%	.	-71*	-2%	-9%
Cc1nn(CC(=O)N(C)C2CCS(=O)(=O)C2)c(C)c1S(=O)(=O)N(C)C (stereo unspecified)	14%	-1%	.	0	-18%	6%
CCn1c(SCC(=O)Nc2nccc(C)n2)nc2ccccc21	?	-19%	79µM*	-6	-21%	-5%
C=CCn1c(SCC(=O)NCCc2ccccc2)nnc1C1CC1	12%	-1%	.	5	-15%	1%
SMILES	Pol iota inh	WRN inhibitor	POLB inh	PI5P4Ka inh	POLH inh	POLK inh
N#Cc1ccc(CSc2nnc(NC(=O)c3ccc4ncsc4c3)s2)cc1	?	?	17%	-23	32µM*	-7%
Cc1cccc2c1-c1sc(C(=O)Nc3ccccc3C(N)=O)cc1CO2	79µM*	.	20%	.	-5%	6%
N#Cc1c(N)n(-c2ccccc2)c(=O)c2cc([N+](=O)[O-])ccc12	30%	-7%	48%	8	-2%	-2%
O=Cc1cn(CCC(=O)O)nc1-c1cccc2ccccc12	11%	0%	-30%	10	-14%	-7%
NNC(=S)Nc1cccc(-c2n[nH]c(=S)o2)c1	-12%	-17%[11.6 µM]	?	-76*	79µM*	-30%
O=C(CSc1ccc(-c2ccco2)nn1)NC1CCCC1	17%	-4%	-6%	2	-6%	-21%
COC(=O)CCC(=O)OC1(C)C(=O)C=C2C=C(C3CC3)N(Cc3ccc(OC)cc3)C=C2C1=O (stereo unspecified)	18µM*	-6%	2%	-5	10%	-15%
Cc1ccc(S(=O)(=O)CCC(=O)OCC(=O)NCc2ccc(F)cc2)cc1	.	13%	.	-3	-1%	.
CC(=O)COC(=O)c1ccc2noc(-c3ccccc3)c2c1	-21%	-19%	45µM*	?	?	-22%
Clc1ccc(Nc2nc(-c3ccncc3)cs2)cc1	10%	-18%	.	-8	?	-13%
CCc1ccccc1NC(=O)CSC1=C(C#N)C(c2ccc3c(c2)OCO3)C2=C(CCCC2=O)N1 (stereo unspecified)	-10%	-10%	22µM*	.	-1%	-11%
C[n+]1c(/C=C/c2ccc(O)cc2)ccc2ccccc21	?	-22%	16µM*	-4	-26%	-29%
Cc1cc(C)c2nc(N3C(=O)C(O)=C(C(=O)c4ccco4)C3c3ccco3)sc2c1 (stereo unspecified)	35µM*	-14%[11.6 µM]	40µM*	-53*	?	-21%
CN(C(=O)CSc1nnc(Nc2ccccc2)s1)c1c(N)n(Cc2ccccc2)c(=O)[nH]c1=O	-1%	2%	1%	-21	-27%	-6%
Cc1cc([N+](=O)[O-])c2[nH]c(C(=O)N/N=C/c3ccccc3C(=O)O)c(-c3ccccc3)c2c1	21%	?	28µM*	.	45µM*	-7%
Cc1cccc(C(=O)OCC(=O)c2ccc(CC(=O)N3CCOCC3)s2)c1C	-96%	?	.	-60*	10µM*	79µM*
CCCOc1ccc(/C=N/NC(=O)c2ccc(Cn3cc([N+](=O)[O-])cn3)o2)cc1	?	-16%[57.1 µM]	32µM*	-11	-6%	-16%
CCc1ccc(CNC(=O)c2cc3c(s2)-c2ccccc2OC3)cc1	79µM*	.	50µM*	.	-4%	?
